Assay results from PubChem BioAssay (NCI).
This is part of a sample that, as a whole, favours compounds with a hit. Of some 83,000 tested, about 20% had one in any assay.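 Values shown are percent growth following 48 h exposure of cells in 96-well plates to a single concentration of compound; below 10 was considered active.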 Calls of active or inactive are those of the source.

These compounds were tested on T-47D breast (assay: NCI-60 one-dose screen, 48 h (100 = growth as untreated, 0 = no growth, -100 = all killed)). Conditions: 10 µM unless noted.
With `Cc1c2cnccc2c(C)c2c1c1cc(C3OCCCO3)ccc1n2C` the growth was -4.56% (active).
For `CC(C)c1ccc(-n2c(=S)[nH]c3sc4c(c3c2=O)CCC(=O)C4)cc1`, the growth was 11.7% (inactive).
In the case of `O=C(Nc1cccc(NC(=O)C2CCCCC2)c1)c1ccccn1`, the growth is reported as 95.7% (inactive).
For `O=C1NC(=O)c2c1c1c3ccccc3[nH]c1c1oc3ccc(F)cc3c21`, the growth was 24.4% (inactive).
With `CCOC(=O)c1ccc2c(c1)c1c(C)c3ccncc3c(C)c1n2C` the growth was -3.13% (active).
With `COc1ccc(-c2oc(=O)ccc2-c2cc(OC)c(OC)c(OC)c2)cc1O` the growth was 44.7% (inactive).
With `COc1cc(Nc2c3ccc(Cl)cc3nc3ccc(OC)cc23)c2ncccc2c1` the growth was 48.6% (inactive).
With `O=C(CCCCCCN1CC(=O)N2[C@@H](C3CCCCC3)c3[nH]c4ccccc4c3C[C@H]2C1=O)NO` the growth was 44.2% (inactive).
In the case of `C=CCN=C(N)SCCCCCCSC(N)=NCC=C`, the growth is reported as 55.9% (inactive).
In the case of `O=C(/C=C\c1ccco1)/C=C/c1ccco1`, the growth is reported as 112% (inactive).
`C#Cc1cccc(Nc2nc3ccc([N+](=O)[O-])cc3nc2Nc2cccc(C#C)c2)c1` was tested, and the growth was -36.1% (active).
For `COc1cc(/C=C2\CN(S(=O)(=O)c3ccc(C)cc3)C/C(=C\c3cc(CN4CCCCC4)c(O)c(OC)c3)C2=O)cc(CN2CCCCC2)c1O`, the growth was 33.8% (inactive).
In the case of `O=C1/C(=C/c2ccc(Br)cc2)COc2ccc(O)c(O)c21`, the growth is reported as -16.3% (active).
With `O=C1CC2C=CCN2C=C1NC(=O)C1CCCCC1` (stereo unspecified) the growth was 84% (inactive).
`CCN(CC)CCOc1nc2c3ccc(Cl)cc3nn2c2ccccc12` was tested, and the growth was 53.4% (inactive).
With `COc1ccc2c(O)c(/C=C3\N=Nc4ccccc43)oc2c1C[C@H]1CCNC[C@H]1F` the growth was 83.3% (inactive).
For `CCCCCCC(=O)Nc1ncc(Cc2ccc(C)cc2)s1`, the growth was 35.4% (inactive).
For `COc1ccc(C2C3=C(COC3=O)N(CCO)c3cc4c(cc32)OCCO4)cc1OC` (stereo unspecified), the growth was 25.9% (inactive).
For `Nc1c(C(=O)Nc2ccccn2)sc2nc3c(cc12)C(O)CCC3` (stereo unspecified), the growth was 15% (inactive).
In the case of `Cc1nc2sc(C(=O)Nc3ccc(Cl)cc3)c(N)c2cc1C(O)c1ccccc1` (stereo unspecified), the growth is reported as 40.8% (inactive).
With `COc1ncc2cc1NS(=O)(=O)c1cccc(c1)C(=O)NCC1=CC=C(S1)c1ncnc3c1SC2=C3C` the growth was -29% (active).
With `CC(/C=C1\SC(=S)N(CC(=O)NC(Cc2c[nH]c3ccccc23)C(=O)O)C1=O)=C\c1ccccc1` (stereo unspecified) the growth was 106% (inactive).
With `C=C(C)[C@@H]1CC[C@]2(CO)CC[C@]3(C)[C@H](CC[C@@H]4[C@@]5(C)CCC(NCCc6ccc(O)cc6)C(C)(C)[C@@H]5CC[C@]43C)[C@@H]12` (stereo partly specified) the growth was -66.3% (active).
For `Cn1cc(-c2nn3cc(-c4ccccc4)nc3s2)c2ccccc21`, the growth was 59.6% (inactive).
In the case of `C#CCOc1cccc(-c2ncc3cc(NC(=O)CCl)ccc3n2)c1`, the growth is reported as -26.7% (active).
`C#CC#CC#CC#CC#CC#CC#CC#CC[C@H]1OC[C@@H](COC(=O)O[C@@H](C(=O)O[C@H]2C[C@@]3(O)[C@@H](OC(=O)c4ccccc4)[C@@H]4[C@]5(OC(C)=O)CO[C@@H]5C[C@H](O)[C@@]4(C)C(=O)[C@H](OC(C)=O)C(=C2C)C3(C)C)[C@@H](NC(=O)c2ccccc2)c2ccccc2)O1` was tested, and the growth was 53.4% (inactive).

What follows are compounds tested on BT-549 breast in the same assay as above. Conditions: 10 µM unless noted.
`COc1ccc(C(c2cc(OC)c(OC)c(OC)c2)N2CCN(Cc3ccccc3)CC2)cc1` (stereo unspecified) was tested, and the growth was 92.4% (inactive).
In the case of `COc1ccc2nc(SCC(=O)Nc3ccccc3C)[nH]c2c1`, the growth is reported as 97.6% (inactive).
With `N/C(=N\c1nc2ccccc2s1)NC(=NC1CCCCC1)NC1CCCCC1` the growth was 47.6% (inactive).
With `CSCCC(NC(=O)c1ccccc1)C(=O)N/N=C1\S/C(=C/c2ccc(Cl)cc2)C(=O)N1C` (stereo unspecified) the growth was 87.3% (inactive).
For `S=c1[nH]c2cc(Cl)ccc2o1`, the growth was 99.8% (inactive).
With `COc1ccc(-c2cc(C(=O)N3N=C(c4ccc(N)cc4)CC3c3ccccc3)c3ccccc3n2)cc1` (stereo unspecified) the growth was 41.3% (inactive).
With `Cn1c(=O)c2c(nc(NC3=NS(=O)(=O)c4ccccc43)n2Cc2ccccc2)n(C)c1=O` the growth was 106% (inactive).
For `O=C(Nc1cccnc1Nc1ccc(Cl)cc1)c1cn(Cc2ccc(F)cc2)nn1`, the growth was 88% (inactive).
For `Cc1c2cc[nH]c(=O)c2c(C)c2c1[nH]c1ccc(OC(=O)c3ccccc3)cc12`, the growth was 40.8% (inactive).
In the case of `N=C(N)c1ccc(-c2ccc(-c3ccc(Cl)cc3Cl)s2)cc1F`, the growth is reported as 84.8% (inactive).
In the case of `COc1ccc2cc(Cn3cc[n+](Cc4ccc5ccccc5c4)c3)ccc2c1`, the growth is reported as 11.8% (inactive).
`COC(=O)c1c2c(n3ccc(C)cc13)C(=O)c1ccccc1C2=O` was tested, and the growth was 69.7% (inactive).
`CNC(=O)c1cc(Oc2ccc3nc(NC(=O)Nc4ccc(Cl)c(Cl)c4)sc3c2)ccn1` was tested, and the growth was 32.1% (inactive).
In the case of `Cc1c(Cl)cccc1C(=O)Nc1nc2c(s1)CN(C(=O)Nc1cccc(C(F)(F)F)c1)CC2`, the growth is reported as 33.6% (inactive).
In the case of `Cc1c2cnccc2c(C)c2c1c1cc(C3OCCCO3)ccc1n2C`, the growth is reported as -37% (active).
For `CC(C)c1ccc(-n2c(=S)[nH]c3sc4c(c3c2=O)CCC(=O)C4)cc1`, the growth was 26.3% (inactive).
For `O=C(Nc1cccc(NC(=O)C2CCCCC2)c1)c1ccccn1`, the growth was 102% (inactive).
With `O=C1NC(=O)c2c1c1c3ccccc3[nH]c1c1oc3ccc(F)cc3c21` the growth was 71% (inactive).
In the case of `CCOC(=O)c1ccc2c(c1)c1c(C)c3ccncc3c(C)c1n2C`, the growth is reported as 21.1% (inactive).
In the case of `COc1ccc(-c2oc(=O)ccc2-c2cc(OC)c(OC)c(OC)c2)cc1O`, the growth is reported as 24.7% (inactive).
For `COc1cc(Nc2c3ccc(Cl)cc3nc3ccc(OC)cc23)c2ncccc2c1`, the growth was 56.2% (inactive).
With `O=C(CCCCCCN1CC(=O)N2[C@@H](C3CCCCC3)c3[nH]c4ccccc4c3C[C@H]2C1=O)NO` the growth was 80.6% (inactive).
For `C=CCN=C(N)SCCCCCCSC(N)=NCC=C`, the growth was 84.9% (inactive).
In the case of `O=C(/C=C\c1ccco1)/C=C/c1ccco1`, the growth is reported as 101% (inactive).
In the case of `C#Cc1cccc(Nc2nc3ccc([N+](=O)[O-])cc3nc2Nc2cccc(C#C)c2)c1`, the growth is reported as -59.3% (active).
For `COc1cc(/C=C2\CN(S(=O)(=O)c3ccc(C)cc3)C/C(=C\c3cc(CN4CCCCC4)c(O)c(OC)c3)C2=O)cc(CN2CCCCC2)c1O`, the growth was -49% (active).
In the case of `O=C1/C(=C/c2ccc(Br)cc2)COc2ccc(O)c(O)c21`, the growth is reported as 3.5% (active).
For `O=C1CC2C=CCN2C=C1NC(=O)C1CCCCC1` (stereo unspecified), the growth was 117% (inactive).
For `CCN(CC)CCOc1nc2c3ccc(Cl)cc3nn2c2ccccc12`, the growth was 70.3% (inactive).
`COc1ccc2c(O)c(/C=C3\N=Nc4ccccc43)oc2c1C[C@H]1CCNC[C@H]1F` was tested, and the growth was 71.2% (inactive).
With `CCCCCCC(=O)Nc1ncc(Cc2ccc(C)cc2)s1` the growth was 59.1% (inactive).
`COc1ccc(C2C3=C(COC3=O)N(CCO)c3cc4c(cc32)OCCO4)cc1OC` (stereo unspecified) was tested, and the growth was 53.9% (inactive).
`Nc1c(C(=O)Nc2ccccn2)sc2nc3c(cc12)C(O)CCC3` (stereo unspecified) was tested, and the growth was 58.2% (inactive).
With `Cc1nc2sc(C(=O)Nc3ccc(Cl)cc3)c(N)c2cc1C(O)c1ccccc1` (stereo unspecified) the growth was 59.2% (inactive).
`COc1ncc2cc1NS(=O)(=O)c1cccc(c1)C(=O)NCC1=CC=C(S1)c1ncnc3c1SC2=C3C` was tested, and the growth was -52.7% (active).
For `CC(/C=C1\SC(=S)N(CC(=O)NC(Cc2c[nH]c3ccccc23)C(=O)O)C1=O)=C\c1ccccc1` (stereo unspecified), the growth was 105% (inactive).
`C=C(C)[C@@H]1CC[C@]2(CO)CC[C@]3(C)[C@H](CC[C@@H]4[C@@]5(C)CCC(NCCc6ccc(O)cc6)C(C)(C)[C@@H]5CC[C@]43C)[C@@H]12` (stereo partly specified) was tested, and the growth was 33.9% (inactive).
`Cn1cc(-c2nn3cc(-c4ccccc4)nc3s2)c2ccccc21` was tested, and the growth was 78.1% (inactive).
For `C#CCOc1cccc(-c2ncc3cc(NC(=O)CCl)ccc3n2)c1`, the growth was -49.3% (active).
With `C#CC#CC#CC#CC#CC#CC#CC#CC[C@H]1OC[C@@H](COC(=O)O[C@@H](C(=O)O[C@H]2C[C@@]3(O)[C@@H](OC(=O)c4ccccc4)[C@@H]4[C@]5(OC(C)=O)CO[C@@H]5C[C@H](O)[C@@]4(C)C(=O)[C@H](OC(C)=O)C(=C2C)C3(C)C)[C@@H](NC(=O)c2ccccc2)c2ccccc2)O1` the growth was 53.2% (inactive).
